FBPA Giardia inh = inhibitors of Giardia lamblia fructose-1,6-bisphosphate aldolase. purified Giardia FBPA. Potency, µM (highest dose often 59.6 µM), inactives show at the top dose activity, negative = inhibition, most hits filed as inhibitors. AID 2451. actives 0.71% (n = 290,000). A8B2U2; note: potency is the fitted concentration of half-maximal effect; % is set by controls: 0 for no effect and ±100 for the full control effect; nearly all actives have a fitted effect of over 55% in size
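Giardia FBPA (40 nM reagent) was preincubated 10 min at RT with compound (up to 57.5 uM final), then substrate plus GAPDH/TPI/NAD/arsenate coupling system with diaphorase/resazurin was added; resorufin fluorescence (525/598 nm) was read after 20 min.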
CHX counter = counter-screen hit for Shiga toxin inhibitors, cycloheximide; actives 12% (n = 300,000); cell reporter, cycloheximide protein synthesis inhibition counterscreen; max response, %; in the data active = max response mostly above about 13%, no sharp cut-off; inactive = mostly below about 14%; note: read at 38.3 µM for the half of the compounds with a filed dose; 0% is about no effect
Shiga inhibitor = blocks Shiga toxin action in Vero cells | Vero cells, Shiga toxin protein synthesis inhibition reporter | inhibition, % at 38.7 µM | actives 9.2% (n = 290,000) | AID 2315; in the data active = inhibition mostly above about 28%, no sharp cut-off; inactive = mostly below about 43%; note: 0% is about no effect
LmPK inh = LmPK (Leishmania mexicana) enzyme inhibition | Potency, µM (top dose mostly 57.5 µM), for the others: top-dose activity change, negative = inhibition, usual class: inhibitors | actives 0.37% (n = 290,000) | purified LmPK, Kinase-Glo ATP luminescence, 1 h; note: potency is the fitted concentration of half-maximal effect; % is set by controls: 0 for no effect and ±100 for the full control effect
Target sequence (Q27686 whole entry, looked up): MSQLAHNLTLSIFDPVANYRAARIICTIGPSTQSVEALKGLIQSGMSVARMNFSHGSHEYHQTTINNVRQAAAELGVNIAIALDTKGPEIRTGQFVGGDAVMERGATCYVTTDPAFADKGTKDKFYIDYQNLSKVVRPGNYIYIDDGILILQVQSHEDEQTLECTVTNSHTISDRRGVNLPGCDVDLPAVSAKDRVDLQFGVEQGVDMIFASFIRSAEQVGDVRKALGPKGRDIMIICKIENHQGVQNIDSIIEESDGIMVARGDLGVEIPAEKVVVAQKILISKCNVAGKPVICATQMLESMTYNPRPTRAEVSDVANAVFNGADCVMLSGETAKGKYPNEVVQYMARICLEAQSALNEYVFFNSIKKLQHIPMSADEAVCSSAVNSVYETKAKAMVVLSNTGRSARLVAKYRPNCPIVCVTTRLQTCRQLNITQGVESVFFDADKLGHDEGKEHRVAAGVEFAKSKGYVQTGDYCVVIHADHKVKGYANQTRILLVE
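Pyruvate kinase activity monitored as ATP production (luciferase luminescence). Conditions: 0.1 nM enzyme, 0.5 mM PEP, 0.1 mM ADP, 1 h, RT; normalized against uninhibited and no-enzyme wells.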
TbPYK inhibitor = inhibitors of Trypanosoma brucei pyruvate kinase; Q57TT1; TbPYK enzyme, Kinase-Glo Plus ATP luminescence, 45 min; Potency, µM (top dose mostly 76.8 µM), for inactives: at the highest dose activity, negative = inhibition, most hits filed as inhibitors; actives 0.12% (n = 410,000); AID 624173; note: potency is the fitted concentration of half-maximal effect; % is set by controls: 0 for no effect and ±100 for the full control effect; nearly all actives have a fitted effect of over 50% in size
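In this concentration-response screen, enzyme-free wells defined baseline while DMSO plates tracked drift. Each reaction combined TbPYK, substrate, compound and 130 uM ADP for 45 min at room temperature. Kinase-Glo Plus luminescence gave the signal.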
Sm TGR block = S. mansoni TGR enzyme inhibition | Q962Y6 | purified TGR, DTNB reduction, TNB absorbance 405 nm | AID 485364 | Potency, µM (doses to about 114 µM), without a hit: at the highest dose activity change, negative = inhibition, most hits filed as inhibitors | actives 3% (n = 360,000); note: potency is the fitted concentration of half-maximal effect; % is set by controls: 0 for no effect and ±100 for the full control effect; nearly all actives have a fitted effect of over 60% in size
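Kinetic colorimetric format: TGR-catalysed, NADPH-driven DTNB reduction monitored via TNB absorbance. Enzyme dispensed at 20 nM; compound exposure 15 min at room temperature before reaction start.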
An asterisk follows results filed as active; ? = inconclusive; · = no result shown; + = active, no number; [ ] = another dose, or the depositor's remark. This excerpt belongs to a sample that is enriched for hits. Unless noted, calls come from the whole dose curve; as a rule, active = well fitted curve in the direction sought with a large enough effect; inconclusive = small, poorly fitted or top-dose-only effect, or another doubt; inactive = no such curve, though single readings can be large; an effect the other way counts as inactive or inconclusive.

SMILES	FBPA Giardia inh	CHX counter	Shiga inhibitor	LmPK inh	TbPYK inhibitor	Sm TGR block
CCC(NC(=O)c1ccc2nc(Cc3ccc(OC)cc3)oc2c1)c1ccncc1 (stereo unspecified)	11%	31	-2	0%	9%	-8%
CC(=O)Nc1ccc(NC(=O)c2cc(=O)c3ccccc3o2)cc1	-6%	-4	-8	0%	-6%	-23%
CCSc1nnc(N2C(=O)C(O)=C(C(=O)c3ccco3)C2c2cccc(OC)c2)s1 (stereo unspecified)	·	39*	90*	0%	3%	?
COc1ccc(OC)c(NC(=O)c2nc(SCc3ccc(F)cc3)ncc2Cl)c1	·	·	·	·	-8%	3%
CCOc1ccc(NC(=O)CCCc2nc(-c3cccc(OC)c3)no2)cc1	·	·	·	·	3%	3%
CCOC(=O)CNC(=O)Nc1cc(C(C)(C)C)nn1-c1ccccc1	-2%	37*	-4	-7%	-10%	4%
CCn1nc(C(=O)OCC(=O)c2cc(C)n(Cc3cccs3)c2C)c2ccccc2c1=O	-2%	72*	66*	-4%	-3%	-18%
CC(/C=N/NC(=O)c1ccccc1F)c1ccccc1 (stereo unspecified)	3%	30*	165*	-3%	1%	-6%
Cc1cc(C(=O)CSc2nnc(-c3ccco3)o2)c(C)n1Cc1ccco1	-10%	31*	96*	4%	0%	?
O=[N+]([O-])c1ccccc1CSc1ccccn1	3%	11	53*	2%	7%	8%
COc1ccc(-c2noc(CN(C)C(=O)c3ccco3)n2)cc1	10%	23	35	0%	1%	-4%
COc1ccccc1C(=O)N1CCN(C2CCN(Cc3ccccc3)CC2)CC1	-26%	43*	-5	-8%	0%	4%
CCCCC(=O)N/N=C/c1c(O)n(C2CC2)c(=S)[nH]c1=O	-17%	-3	7	-1%	6%	-6%
CC1=CSC2=NC(=O)/C(=C/c3cccc(OC(=O)c4ccco4)c3)C(=N)N12	-9%	11	34*	3%	-10%	-22%
Cc1ccccc1N/N=C/c1sc(=O)n(Cc2cccc(C(=O)O)c2)c1Cl	8%	7	1	4%	-26%	10µM*
CCN1CCN(c2ccc(N)cc2C)CC1	-24%	1	-6	-2%	3%	3%
CCc1ccc(CN(Cc2cn[nH]c2-c2ccc(OC)cc2)C(=O)Nc2ccc(C)c(F)c2)cc1	·	·	·	·	0%	23%
S=c1nc(-c2ccccc2)n(CCCN2CCOCC2)c2c1CCCC2	-9%	-3	-1	-2%	2%	?
O=C(Nc1cccc(S(=O)(=O)Nc2ccccc2F)c1)c1ccc2ccccc2n1	-23%	8	27	-2%	?	8%
O=C(Cn1cc(SCc2ccccc2F)c2ccccc21)N1CCCCC1	·	·	·	·	3%	17%
Cc1cc(C(=O)NCCc2ccc(Cl)cc2)no1	3%	13	24	1%	-4%	·
CCN1CCN(CC(=O)Nc2nc3ccc(OC)cc3s2)CC1	?	-3	4	-4%	4%	-2%
CCOc1ccc(-n2nc3ccc(NC(=O)c4cccc(F)c4)cc3n2)cc1	·	·	·	·	1%	6%
O=C(Nc1ccc(-c2nc3cccnc3s2)cc1)c1ccc(Cl)nc1	7%	34*	68*	0%	3%	-4%
O=C(OCC1CC(c2ccccc2Cl)=NO1)c1ccc(Br)cc1 (stereo unspecified)	5%	20*	40	7%	-1%	6%
SMILES	FBPA Giardia inh	CHX counter	Shiga inhibitor	LmPK inh	TbPYK inhibitor	Sm TGR block
CC(C)Nc1nc(NC(C)C)nc(N(C#N)C(C)C(=O)N(C)C)n1 (stereo unspecified)	-8%	7	34	4%	·	40µM*
N#Cc1nc(-c2ccccc2Cl)oc1NCc1ccco1	-11%	22*	47*	0%	-11%	-7%
COCCNc1oc(/C=C/c2ccccc2)nc1C#N	-5%	56*	113*	-4%	-6%	-21%
COC(=O)c1ccc(CNC(=O)c2ccc(OC)c(S(=O)(=O)NC3CCCC3)c2)cc1	·	·	·	·	-2%	-11%
Nc1cccc2c1C(=O)N(C(=O)/C=C/c1cccc(F)c1)C2=O	-3%	34*	140*	-10%	-10%	6.3µM*
COc1cn(-c2ccccc2)nc1C(=O)Nc1ccc(C)cc1	-5%	36*	56*	-8%	-16%	-10%
Cc1oc(-c2ccccc2F)nc1CS(=O)(=O)CC(=O)N1CCCCCC1	0%	-2	18	-5%	4%	11µM*
O=C(COc1ccc2ccccc2c1)NCCNC(=O)COc1ccc2ccccc2c1	-2%	11	-5	15%	-9%	2%
Cc1cc(Nc2ccccc2O)c2ccccc2n1	0%	1	-7	-3%	-3%	0%
Clc1nc2c(ccc3ccccc32)[nH]1	-24%	41*	71*	1%	0%	16%
Cc1cccc(C)c1NC(=O)CNC(=O)C12CC3CC(CC(O)(C3)C1)C2	·	·	·	·	-9%	-2%
COc1ccc(NC(=O)CN(C)C(=O)c2cc(C)on2)cc1	·	·	·	·	-2%	-1%
Cc1noc(C)c1-c1ccc2ncnc(N3CCN(C)CC3)c2c1	1%	·	·	·	·	·
CCCc1nc2oc3cc(OC)ccc3c(=O)c2c(=O)n1Cc1ccco1	-10%	-4	-24	-4%	4%	40µM*
CCN=c1scc(-c2ccc(F)cc2)n1/N=C/c1ccccn1	-9%	48*	82*	7%	1%	14%
CCCN(CCC)C1CC(=O)N(Cc2ccccc2)C1=O (stereo unspecified)	0%	11	15	-1%	-9%	10µM*
CCc1nc2ccc(C(=O)N(C)Cc3ccco3)cn2c1N(CC)Cc1cccc(Br)c1	·	·	·	·	-2%	·
Nc1ccc(C(=O)N/N=C/c2ccc(N3CCOCC3)s2)cc1	·	·	·	·	-2%	·
CCc1ccc(NC(=O)COc2ccc(F)cc2C(=O)c2cnn(-c3ccccc3)c2)cc1	-2%	27*	+	0%	-9%	-5%
CN(C(=O)COc1ccccc1C(=O)NCCc1ccccc1)c1ccccc1	0%	30*	70*	2%	1%	-3%
Cc1ccc(S(=O)(=O)N(C)c2ccc(C(=O)NCCc3ccccc3)cc2)cc1	-1%	32*	62*	7%	4%	6%
COc1cccc(CNC(=O)C(C)n2c(=O)cc(-c3ccccc3)c3c(C)nn(C)c32)c1 (stereo unspecified)	·	·	·	·	-6%	3%
Cc1ccc(S(=O)(=O)/N=C2\C=C(Nc3cccc(C(=O)O)c3)C(=O)c3ccccc32)c(C)c1	?	24*	64*	-23%	-21%	?
CC(C)CCSc1cc(NCCO)c([N+](=O)[O-])c2nonc12	?	-6	-12	1%	31%	2.5µM*
Cc1ccc(SCc2nc3ccccc3[nH]2)cc1	0%	45*	130*	-27%	-1%	-4%
CCOC(=O)C1CCCN(C(=O)COc2ccccc2O)C1 (stereo unspecified)	2%	-1	7	11%	2%	6%
O=c1sc(N2CCN(c3ccc(F)cc3)CC2)nc2ccsc12	-3%	12	43	5%	4%	0%
